In PubChem BioAssay AID1779 (Sanford-Burnham Center for Chemical Genomics, 2009) one finds inhibition data, which are given here for 61 compounds.

Structures are written as SMILES. Screen size: about 290,000 compounds; about 160 (0.055%) were called active. Many of the other results were omitted from the sample, so actives are more common in it than they were. Values without a mark were called inactive. No stated cut-off is given here; in the data, active means inhibition above about 50%; inactive means the rest.

This experiment deals with Tyrosine-protein phosphatase non-receptor type 22 (Homo sapiens) (UniProt Q9Y2R2). Kind of experiment: inhibitors of LYP phosphatase, biochemical, fluorescence intensity, uHTS (AID 1779).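 Further: plate controls were vehicle with enzyme for no effect and no enzyme for full effect.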 The note with it: recombinant LYP phosphatase, at 11.5 µM, stronger effect = higher value.
Chain of Tyrosine-protein phosphatase non-receptor type 22 (Homo sapiens) (Q9Y2R2 whole entry, looked up): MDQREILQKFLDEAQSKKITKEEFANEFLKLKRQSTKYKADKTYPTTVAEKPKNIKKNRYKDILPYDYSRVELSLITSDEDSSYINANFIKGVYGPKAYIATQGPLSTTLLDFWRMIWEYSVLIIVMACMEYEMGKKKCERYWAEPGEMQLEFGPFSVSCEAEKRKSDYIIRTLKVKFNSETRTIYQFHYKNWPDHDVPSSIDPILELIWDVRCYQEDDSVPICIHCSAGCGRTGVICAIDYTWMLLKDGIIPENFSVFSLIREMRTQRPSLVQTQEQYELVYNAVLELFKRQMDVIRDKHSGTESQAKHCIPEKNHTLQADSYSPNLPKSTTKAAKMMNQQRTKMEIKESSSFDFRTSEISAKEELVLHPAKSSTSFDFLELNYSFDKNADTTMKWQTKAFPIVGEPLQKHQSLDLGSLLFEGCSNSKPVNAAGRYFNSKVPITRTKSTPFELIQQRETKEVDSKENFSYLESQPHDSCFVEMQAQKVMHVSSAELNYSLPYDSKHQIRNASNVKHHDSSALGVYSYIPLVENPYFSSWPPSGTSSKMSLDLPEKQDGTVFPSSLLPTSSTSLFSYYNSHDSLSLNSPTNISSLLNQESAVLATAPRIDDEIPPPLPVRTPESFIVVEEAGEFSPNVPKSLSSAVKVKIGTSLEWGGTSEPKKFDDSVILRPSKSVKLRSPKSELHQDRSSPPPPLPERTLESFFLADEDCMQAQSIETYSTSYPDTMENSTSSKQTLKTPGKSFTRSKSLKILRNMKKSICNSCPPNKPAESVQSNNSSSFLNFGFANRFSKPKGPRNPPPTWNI
As for `Cn1nc(-c2ccc(Cl)cc2)nc2c(=O)n(C)c(=O)nc1-2`, the inhibition is -0.7%.
Under `Cc1noc(NS(=O)(=O)c2ccc(NC(=O)c3nn(-c4ccccc4)ccc3=O)cc2)c1C` stands 53.3% (active).
Under `Cc1c(C(=O)NNC(=S)NCc2ccc(Cl)cc2)oc2ccccc12` stands -1.3%.
The value for `CC(=O)N1CCN(c2ccc(NC(=O)c3ccc(OCc4ccccc4)cc3)cc2)CC1` was -3.8%; that for `N/C(=N\N=C\c1ccco1)SC1CC(=O)N(c2ccccc2)C1=O` (stereo unspecified) was -2.9%; that for `Cc1ccc(S(=O)(=O)c2nc(-c3ccccc3)oc2NCCN2CCOCC2)cc1` was 67.9% (active).
Take `Cn1nc(C(C)(C)C)cc1NC(=O)Nc1ccc(Cl)cc1`: the inhibition is 0%.
In the case of `O=C(N=C1SC2CS(=O)(=O)CC2N1Cc1ccccc1Cl)C1CC1` (stereo unspecified), the inhibition is -11.3%.
The value for `O=C(c1ccc2c(c1)OCO2)N1CCC2(CC1)Oc1ccc(Cl)cc1C(=O)C21CC(c2ccccc2)=NO1` (stereo unspecified) was 5.7%.
As for `COc1ccc(N2CCN(CCOc3ccc4c(C)cc(=O)oc4c3)CC2)cc1`, the inhibition is 67.7% (active).
Under `CCC1CCCCN1CCCNC(=O)c1ccc(CS(=O)(=O)Cc2ccc(Cl)cc2)o1` (stereo unspecified) stands -7.2%.
For `COc1ccc(C2C(C(=O)N3CCCC3)c3cc(OC)c(OC)cc3C(=O)N2C)cc1OC` (stereo unspecified), the inhibition was -1.1%.
For the compound `O=C(COc1ccc(Cl)cc1Cl)Nc1ccc(Cl)cn1`, the inhibition was -4.3%.
The value for `Cc1ccc(-c2csc(=S)[nH]2)cc1` was -4%; that for `CSc1nsc(SCC(=O)Nc2cccc(C(C)=O)c2)n1` was 52.6% (active); that for `O=C(Nc1nccs1)c1ccc(S(=O)(=O)c2ccccc2)cc1` was -4.6%.
Under `COc1cc(=O)n(C)c2cc(N(C)C)ccc12` stands -9.9%; under `COc1ccc(OC(C)C(=O)N2CCC(C)CC2)cc1` (stereo unspecified), -5.6%; under `Cn1c(SCC(=O)N2CCN(c3ccccc3)CC2)nnc1-c1ccccc1`, -8.4%.
On to `COC(=O)C1=NN(C(=O)c2ccc(Br)cc2)C(O)(C(C)(C)C)C1` (stereo unspecified), for which the inhibition was -3.5%.
Under `O=C(O)C1CCCCC1C(=O)Nc1ccc(F)c(F)c1` (stereo unspecified) stands 51.4% (active).
`O=C(O)c1cccc(NC(=O)c2ccc3c(c2)C(=O)N(c2cccc([N+](=O)[O-])c2)C3=O)c1`: the inhibition is -2%.
In the case of `CCOc1ccc(Cl)cc1/C=N/NC(=O)c1ccccc1`, the inhibition was -4.5%.
For `CCc1nc(CNC(=O)c2cc(OC)c(OC)c(OC)c2)no1`, the inhibition was -4.2%.
As to `COC(=O)CNC(=O)c1ccc(C)s1`, the inhibition was -7.8%.
Turning to `Cc1cccc(NC(=O)CN2C(=O)/C(=C3\SC(=S)N(CC4CCCO4)C3=O)c3ccccc32)c1` (stereo unspecified), the inhibition is -7.3%.
`CC(C)(C)S(=O)(=O)c1cnc(N2CCCCC2)nc1N`: the inhibition is -1.3%.
As for `Cc1cccc(-n2ccc(=O)c(C(=O)Nc3ccc(S(=O)(=O)Nc4onc(C)c4C)cc3)n2)c1`, the inhibition was -7.6%.
Under `CSc1nsc(SCC(=O)Nc2cccc(C(=O)O)c2)n1` stands -1.3%.
The value for `Cc1ccc(NC(=Nc2ccc(Br)cc2)N2CCOCC2)cc1C` was -2.9%; that for `Cc1cccc(-n2cc(CN3CCN(C(=O)c4ncn[nH]4)CC3)c(-c3cccc(F)c3)n2)c1` was 56.5% (active).
For the compound `O=C(O)CCC(=O)Nc1ccccc1C(=O)NCCc1ccccc1`, the inhibition is 2.9%.
In the case of `COc1ccc(N2CCN(C(=O)c3ccc(S(=O)(=O)N4CCCC4)cc3)CC2)cc1`, the inhibition is -0.4%.
As for `CC(=O)c1sc(NC(=O)C(C)Oc2ccc3c(C)cc(=O)oc3c2)nc1C` (stereo unspecified), the inhibition is -5.1%.
Take `O=C1C=C(NCCNc2c(F)c(F)c(CO)c(F)c2F)CCC1`: the inhibition is 72.7% (active).
With `COc1cccc(N(C(=O)Cn2nnc(-c3ccc(Cl)cc3)n2)C(C(=O)NCC2CCCO2)c2ccc(C)cc2)c1` (stereo unspecified), the inhibition was -1.9%.
As to `O=C(O)C1CCC(N2C(=O)c3cccc([N+](=O)[O-])c3C2=O)CC1` (stereo unspecified), the inhibition is -7.1%.
The value for `Clc1ccc(-c2ccn[nH]2)cc1` was -8.1%.
The value for `COc1ccc(Cc2nnc(NC(=O)c3ccccc3Cl)s2)cc1OC` was -9.8%; that for `O=C(O)c1ccc(-n2cccc2/C=C2/NC(=O)N(c3cccc(Cl)c3)C2=O)cc1` was 6.2%; that for `CCOC(=O)C1CCN(C(=O)Nc2ccc3nc(C)c(C)nc3c2)CC1` was -2.2%.
On to `O=c1c(Cc2ccc(F)cc2)c(O)ccn1C1CC1`, for which the inhibition was -9%.
Turning to `O=C(N/N=C/c1ccccn1)c1ccc(Cl)c(Cl)c1`, the inhibition was 72% (active).
Regarding `Cc1cc(NC(=O)Nc2ccc(Cl)cc2)no1`, the inhibition was -8.1%.
Under `C=CCN(CC=C)C(=S)NC(=O)/C=C/c1ccc(C)cc1` stands 65.4% (active); under `COCCn1c(C)cc(C(=O)COc2ncnc3ccc(Br)cc23)c1C`, -1.5%.
The value for `Cc1ccnc(NCc2c(O)ccc3ccccc23)c1` was -11.3%; that for `CC1(C)CCC(=O)N(c2ccccc2)C1=O` was -3%.
Under `Cc1cc(N2CCOCC2)nc(SCc2ccc(Cl)cc2Cl)n1` stands -4.6%; under `O=C(NNC(=O)c1ccccc1)C(=O)N1CCCCC1`, 2.5%.
As for `CC(=O)c1ccc(N2C(=O)[C@@H]3C(CCC(N)=O)NC4(C(=O)Nc5c4ccc(Cl)c5C)[C@@H]3C2=O)cc1` (stereo partly specified), the inhibition was -3.9%.
The value for `O=C1/C(=C2\C(=O)N(Cc3ccc(F)cc3)c3ccccc32)SC(=S)N1CCS(=O)(=O)O` was -1.2%; that for `Cc1ccc2sc(NNC(=O)c3cc(=O)c4ccccc4o3)nc2c1C` was 1.8%; that for `COc1ccccc1CC(=O)Nc1ccc(S(=O)(=O)N2CCN(C)CC2)cc1` was -10.4%.
Regarding `CCN(CC)S(=O)(=O)c1ccc(N2CCOCC2)c(NC(=O)Cc2cccc3ccccc23)c1`, the inhibition was -0.8%.
The value for `CC(=O)Nc1ccc(NC(=O)c2c(-c3ccccc3Cl)noc2C)c(C)c1` was -11.5%; that for `CC(=O)OCC(=O)[C@@]1(O)CC[C@H]2[C@@H]3CCC4=CC(=O)C=C[C@]4(C)[C@H]3C(=O)C[C@@]21C` was -4.3%; that for `CCC(C)n1c(C)nc2c(c1=O)c1nc3ccccc3nc1n2CCC1=CCCCC1` (stereo unspecified) was 7.5%.
Consider `COc1ccc(NC(=O)CN2C(=O)/C(=C3\SC(=S)N(CCC(=O)O)C3=O)c3ccccc32)cc1`, for which the inhibition is 69.2% (active).
For the compound `O=C(N=C1c2ccccc2CN1c1cccc(Cl)c1)c1cccnc1`, the inhibition is -6.2%.
Under `CCCOc1ccc(/C=N/NC(=O)CSc2ccccn2)cc1OC` stands 0.2%.

Broadly, the inhibition is the drop in the measured response relative to a control, in per cent.
